For 58 molecules, Potency results are on record in ChEMBL document CHEMBL1201862, “PubChem BioAssay data set” (2004).

The campaign covered roughly 400,000 compounds. About 2,100 (0.53%) were called active. Another 14% or so got no clear call; they are omitted. How the calls were made is not given here. The entries come from a sample that favours actives as a whole.

In this assay the target is Ataxin-2 (Homo sapiens) (UniProt Q99700). The experiment in a line: qHTS for Inhibitors of ATXN expression. The format is functional. In general terms: qHTS replaces the single test concentration by a dilution series.
Chain of Ataxin-2 (Homo sapiens) (Q99700 whole entry): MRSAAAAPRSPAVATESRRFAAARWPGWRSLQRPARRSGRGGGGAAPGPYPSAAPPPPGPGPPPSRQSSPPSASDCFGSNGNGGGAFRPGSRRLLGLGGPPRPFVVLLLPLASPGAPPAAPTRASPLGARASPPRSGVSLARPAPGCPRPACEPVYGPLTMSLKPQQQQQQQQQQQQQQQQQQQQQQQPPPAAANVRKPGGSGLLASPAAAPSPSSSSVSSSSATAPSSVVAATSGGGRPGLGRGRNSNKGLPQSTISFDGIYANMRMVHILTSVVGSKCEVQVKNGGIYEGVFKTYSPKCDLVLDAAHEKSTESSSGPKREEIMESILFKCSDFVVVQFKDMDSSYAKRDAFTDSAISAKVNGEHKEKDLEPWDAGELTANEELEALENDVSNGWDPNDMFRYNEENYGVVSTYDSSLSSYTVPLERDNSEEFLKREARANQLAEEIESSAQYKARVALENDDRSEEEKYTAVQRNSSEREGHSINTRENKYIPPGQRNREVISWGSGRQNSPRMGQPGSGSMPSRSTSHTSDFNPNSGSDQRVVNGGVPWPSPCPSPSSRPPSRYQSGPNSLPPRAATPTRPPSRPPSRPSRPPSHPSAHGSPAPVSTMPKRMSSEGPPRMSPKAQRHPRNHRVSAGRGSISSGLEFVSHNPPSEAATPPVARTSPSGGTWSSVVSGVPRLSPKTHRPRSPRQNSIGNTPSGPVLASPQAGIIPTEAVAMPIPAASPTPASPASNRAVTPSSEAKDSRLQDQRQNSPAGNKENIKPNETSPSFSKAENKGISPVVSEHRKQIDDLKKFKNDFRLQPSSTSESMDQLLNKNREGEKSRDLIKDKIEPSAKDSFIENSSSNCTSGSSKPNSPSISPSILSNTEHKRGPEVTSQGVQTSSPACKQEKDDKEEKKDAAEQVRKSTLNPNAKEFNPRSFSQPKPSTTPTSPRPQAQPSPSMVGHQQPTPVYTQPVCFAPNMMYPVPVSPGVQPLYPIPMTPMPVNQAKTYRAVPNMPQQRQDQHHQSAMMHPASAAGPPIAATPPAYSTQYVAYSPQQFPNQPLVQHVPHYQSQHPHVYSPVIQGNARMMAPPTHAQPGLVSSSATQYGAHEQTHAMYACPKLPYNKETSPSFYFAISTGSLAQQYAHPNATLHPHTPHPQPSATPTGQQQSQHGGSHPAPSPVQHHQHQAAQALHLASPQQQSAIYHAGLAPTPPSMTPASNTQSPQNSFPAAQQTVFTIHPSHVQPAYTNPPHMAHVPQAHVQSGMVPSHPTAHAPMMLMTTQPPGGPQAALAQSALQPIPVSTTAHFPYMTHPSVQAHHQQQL
As for `CCN1CCc2c(sc(NC(=O)c3ccc(S(=O)(=O)N4CCCC(C)C4)cc3)c2C(=O)OC)C1` (stereo not drawn), the Potency entry is “inactive”. Turning to `O=C(Nc1ccccc1F)C(=Cc1sc(N2CCOCC2)nc1-c1ccccc1)C(=O)Nc1ccccc1F`, the Potency entry was “inactive”. With `C#CC(=O)N(c1ccc(OC)c(OC)c1)C(C(=O)NC1CCCC1)c1cccs1` (stereo not drawn), the Potency is 25.1 µM (active). On to `CC(=O)N1CCN(S(=O)(=O)c2ccc(F)c(Cl)c2)CC1`, for which the Potency result is “inactive”.

Consider `COc1ccc(-c2cc(=O)oc3cc(OC(=O)C4CCCCC4)c(Cl)cc23)cc1`, for which the Potency result was “inactive”. Then `O=C(CN1CCN(C(=O)c2c(F)cccc2F)CC1)Nc1ccccc1C(F)(F)F`, with “inactive”; and `Nc1c(C(=O)Nc2ccccc2F)sc2nc(-c3ccco3)ccc12`, with “inactive”. Take `CC(C)c1ccc(S(=O)(=O)N2CCN(C(=O)C3CCCC3)CC2)cc1`: the Potency entry is “inactive”.

Take `COC(=O)[C@]12CCCCC=C1N(Cc1ccc(Cl)cc1Cl)C(=O)[C@H](CC(=O)NCc1ccc(OC)c(OC)c1)C2`: the Potency is 25.1 µM (active).

On to `O=C(CN1C(=O)c2ccccc2C1=O)OCCOCCNC1=NS(=O)(=O)c2ccccc21`, for which the Potency result was “inactive”. For `C=CC[C@H](CC(=O)N(CCO)Cc1ccccc1)C(=O)N[C@H](COC(=O)[C@@H](CC=C)Cc1ccc(F)cc1)C(C)(C)C`, the Potency is 28.2 µM (active). In the case of `Cc1cccc(NC(=S)N(CCCN2CCCC2)Cc2cccn2Cc2ccc(Cl)cc2)c1`, the Potency was 25.1 µM (active). Regarding `COc1ccc(NC(=O)CC2Sc3ncnn3C2=O)cc1` (stereo not drawn), the Potency is 39.8 µM (active). As for `Cc1nc2c(S(=O)(=O)c3ccccc3)cnn2c(C)c1C`, the Potency entry was “inactive”. `CC1(C)C(=O)C=CC(=O)C(C)(C)C(=O)C=CC(=O)C(C)(C)C2=CC=C(O2)C(C)(C)C(=O)C=CC1=O`: the Potency was 39.8 µM (active). On to `CC1=C(C(=O)Nc2ccc(Cl)cc2)C(c2ccc(C(F)(F)F)cc2)n2nnnc2N1` (stereo not drawn), for which the Potency was 28.2 µM (active). In the case of `O=C(NCC1CCN(C(=O)c2ccc([N+](=O)[O-])cc2)CC1)c1ccc([N+](=O)[O-])cc1`, the Potency entry was “inactive”. `COc1cc(C(Nc2ccccn2)c2ccc3ccc(C)nc3c2O)cc(OC)c1O` (stereo not drawn): the Potency is 39.8 µM (active).

For the molecule `CCCOc1cccc(C2c3c(oc4ccc(F)cc4c3=O)C(=O)N2CCCN2CCOCC2)c1` (stereo not drawn), the Potency result was “inactive”.

In the case of `O=C(c1ccc(F)cc1)C1CCN(C(=O)c2ccccc2F)CC1`, the Potency entry was “inactive”. With `Cc1ccc(OCCn2cnc(Cl)c2Cl)cc1`, the Potency result is “inactive”. As for `CC(C)(C)c1ccc2c(c1)N(CC(=O)N1CCCC1)C(=O)CO2`, the Potency entry is “inactive”. In the case of `COc1ccc(NC(=O)CN2CCN(c3ccccc3)CC2)cc1`, the Potency entry was “inactive”. Turning to `CCOc1ccccc1NC(=O)CN1C(=O)COc2ccccc21`, the Potency result is “inactive”. Consider `Cc1ccc2nc3c(cc2c1)c(NC(=O)C(C)(C)C)nn3CC(C)C`, for which the Potency entry was “inactive”. `C=C1CC2(CC(c3ccccc3)OC(c3ccccc3)C2)OC1=O` (stereo not drawn): the Potency is 39.8 µM (active).

In the case of `CCOc1ccccc1C(=O)N(Cc1ccccc1)Cc1cc2cc3c(cc2nc1O)OCCO3`, the Potency was 35.5 µM (active).

Turning to `COc1ccc(OC)c(S(=O)(=O)N2CCN(c3ccccc3)CC2)c1`, the Potency entry is “inactive”. Turning to `C=CS(=O)(=O)c1c2cc(OC)ccc2nc2ccc(OC)cc12`, the Potency result was “inactive”. Take `O=C(Nc1ncccn1)c1cccc(Cl)c1`: the Potency result was “inactive”. `O=C(C1CCN(S(=O)(=O)c2c(Cl)cccc2Cl)CC1)N1CCCCCCC1`: the Potency entry was “inactive”. Take `CC1(C(=O)Nc2cccc3ccccc23)CC1(Br)Br` (stereo not drawn): the Potency entry is “inactive”. For `COc1ccc(Oc2ccc(/C=C/C(=O)c3ccc(O)cc3)cc2[N+](=O)[O-])cc1`, the Potency was 28.2 µM (active). With `N=C(Cc1ccc(Cl)cc1)NOC(=O)c1cccc2ccccc12`, the Potency is 39.8 µM (active). To `CCSc1nnc2nc3c(c(O)n12)C1(CCCC1)Cc1ccccc1-3` belongs “inactive”; to `Cc1cccc(OCCn2c(NC(=O)c3ccco3)nc3ccccc32)c1`, 39.8 µM (active); to `Oc1ccccc1/C=N/n1c(S)nnc1-c1ccccc1`, “inactive”. On to `CCCCN(C(=O)c1ccc2ccccc2c1)c1c(N)n(CCCC)c(=O)[nH]c1=O`, for which the Potency entry is “inactive”. For the molecule `CCOc1ccc(Nc2nc(N)nc(CSC(=S)N3CCN(c4ccccc4)CC3)n2)cc1`, the Potency entry was “inactive”. For `O=C(c1cnc(Cl)c(Cl)c1)N1CCN(S(=O)(=O)c2ccc3ccccc3c2)CC1`, the Potency is 31.6 µM (active). `COc1cccc(C(=O)Oc2c(Br)cc(Br)cc2/C=N/NC(=O)c2cc(C)[nH]n2)c1`: the Potency entry was “inactive”. For the molecule `COc1ccc(-c2cc(=O)oc3c4c(ccc23)OCN(Cc2cccc(OC)c2)C4)cc1`, the Potency result was “inactive”. Consider `O=C1C=C(C#Cc2ccc(Oc3ccccc3)cc2)C[C@@H](c2ccc(F)cc2)C1`, for which the Potency is 28.2 µM (active).

On to `O=C(Nc1ccc(N2CCOCC2)c(S(=O)(=O)Nc2cc(Cl)ccc2Cl)c1)c1cccnc1`, for which the Potency result was “inactive”. To `C=CCOC(=O)C(=O)/C=C/c1coc2ccccc2c1=O` belongs “inactive”; to `Oc1c(Cl)cc(Cl)cc1/C=N/c1ccc(N2CCOCC2)cc1`, “inactive”; to `SC1=NCN(Cc2ccco2)CN1`, “inactive”.

Turning to `Nc1ccc2nn(-c3ccc(F)cc3)nc2c1`, the Potency result is “inactive”. As for `COc1ccc(N2C(=O)/C(=C\NNS(=O)(=O)c3ccc(C)cc3)c3ccccc3C2=O)cc1OC`, the Potency result is “inactive”. `O=S(=O)(c1ccc(S)nc1)N1CCCCC1`: the Potency result is “inactive”. Regarding `COc1ccc(/C=N/n2c(C)nc3sc(C)c(C)c3c2=O)cc1`, the Potency entry is “inactive”. Then `O=C(NC1CCN(Cc2ccccc2)CC1)c1ccccc1Cl`, with “inactive”; and `COc1ccc(C(=O)C(CN2CCCC2)c2ccccc2)cc1` (stereo not drawn), with 28.2 µM (active). With `Cc1cccc(-n2c(=O)c(C#N)cc3c(=O)n4ccccc4nc32)c1`, the Potency result is “inactive”. `COc1ccc(-c2cc3ccc(O)c(CN4CCC(C)CC4)c3oc2=O)cc1OC`: the Potency result is “inactive”. Regarding `Cc1nc(NC(=O)CSc2nnc(C3CC3)n2C)sc1C`, the Potency result is “inactive”.

Turning to `CCc1cc(=O)oc2c3c(c(Cl)cc12)OCN(Cc1cccc(OC)c1)C3`, the Potency entry is “inactive”. As for `N=C1NC(=O)/C(=C/c2ccc(Br)cc2)S1`, the Potency result is “inactive”.
